Source: PubChem BioAssay
Most compounds without a hit are left out; they make up all but 9% or so of the library.
ALDH1A1 inh: blocks purified human ALDH1A1 activity | Purified ALDH1A1, NADH fluorescence, propionaldehyde substrate | hit rate 7.3% among 220,000 | AID 1030 | P00352 | Potency, µM (titrated, usually from 75.3 µM), for the others: top-dose activity, negative = inhibition, most hits filed as inhibitors;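 note: potency is the fitted concentration of half-maximal effect; plate controls were no enzyme wells and a reference inhibitor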
IMPase inh: IMPase inhibition in cells. P97697. CHO-M1 cells, IP1 accumulation, HTRF TR-FRET ratio. inhibition (IP1 accumulation), % at 46.1 µM. 120,000 tested, under 10 active. AID 901; active = well fitted curve in the direction sought with a large enough effect in the signal ratio, not every such curve was filed as active; inconclusive = small, poorly fitted or top-dose-only effect, or a change in a side signal; inactive = no such curve, though single readings can be large or run the other way; the % refers to the signal ratio;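 note: cells stimulated with carbachol in lithium chloride buffer; plate controls were DMSO basal wells for no effect and reference inhibitor wells for full effect; higher means more IMPase inhibition seen as more IP1 and lower FRET ratio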
Target sequence (P97697 whole entry, looked up): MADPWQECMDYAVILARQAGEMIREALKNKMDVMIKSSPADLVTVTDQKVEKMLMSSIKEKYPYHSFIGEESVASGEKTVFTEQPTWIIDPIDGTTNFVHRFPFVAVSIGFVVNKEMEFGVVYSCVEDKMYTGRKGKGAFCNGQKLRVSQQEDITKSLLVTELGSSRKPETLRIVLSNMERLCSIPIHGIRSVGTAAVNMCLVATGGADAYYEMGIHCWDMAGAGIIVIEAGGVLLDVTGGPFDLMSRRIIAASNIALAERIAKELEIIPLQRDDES
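In this qHTS, compounds (final up to 46 uM) act on CHO-M1 cells that are then activated through the M1 receptor with carbachol, in pH 7.4 buffer containing 50 mM LiCl, for 30 min. IP1 accumulation is quantified by the IP-One immunoassay.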
HPGD block: HPGD (human) dehydrogenase inhibition | purified HPGD, NADH fluorescence kinetic, PGE2 substrate | hit rate 4.3% among 150,000 | P15428 | AID 894 | Potency, µM, without a hit: at the top dose activity change, negative = inhibition, usual class: inhibitors; note: potency is the fitted concentration of half-maximal effect
Target sequence (P15428 whole entry, looked up): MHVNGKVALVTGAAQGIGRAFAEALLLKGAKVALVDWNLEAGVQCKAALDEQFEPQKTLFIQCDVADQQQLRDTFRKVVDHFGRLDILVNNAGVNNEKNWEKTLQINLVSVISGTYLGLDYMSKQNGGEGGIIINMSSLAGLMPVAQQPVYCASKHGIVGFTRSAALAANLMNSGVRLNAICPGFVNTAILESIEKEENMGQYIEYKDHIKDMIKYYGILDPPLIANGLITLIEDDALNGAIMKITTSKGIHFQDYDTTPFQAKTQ
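20 nM HPGD preincubated 15 min at room temperature with compound in 50 mM Tris-HCl pH 8, 0.01% Tween 20. Started with 1 mM NAD+ and 30 uM prostaglandin E2; NADH fluorescence (360/450 nm) read 5 times over 30-s intervals, last minus first.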
Starred values were filed as active, the others as inactive; [ ] = remark or other dose. Unless noted, calls come from the whole dose curve; as a rule, active = well fitted inhibition curve with a large enough effect (not every such curve was filed as active); inconclusive = small, poorly fitted or top-dose-only effect, or another doubt; inactive = no such curve, though single readings can be large or run the other way. Unless noted, % is set by controls: 0 for no effect and ±100 for the full control effect.

Results for Cc1cc(C(F)(F)F)nn1CC(=O)Nc1cccnc1 ?
ALDH1A1 inh: 11.1%; IMPase inh: 5.1; HPGD block: -16.4%

Results for COc1ccc(C(=O)C2CCN(S(=O)(=O)c3ccc4c(c3)OCCO4)CC2)cc1 ?
ALDH1A1 inh: inconclusive; IMPase inh: 2.3; HPGD block: -14.2%

How did CN1CCC2(CC1)N=C(c1ccc(F)cc1)C(=S)N2C(=O)c1ccccc1 do in these assays?
ALDH1A1 inh: 22.4µM*; IMPase inh: 11.3

Results for CN1c2ccccc2Oc2c(c(=O)n(C)c(=O)n2C)C1c1cccc([N+](=O)[O-])c1 (stereo not given) ?
ALDH1A1 inh: 11.4%; IMPase inh: 2.7; HPGD block: -9.7%

What do the screens show for `CC1=C(C(=O)N2CCOCC2)C(c2ccc(O)cc2)NC(=S)N1` (stereo not given)?
ALDH1A1 inh: inconclusive; HPGD block: -14.4%

How did COc1ccc(Nc2nnc(C)c(=O)[nH]2)cc1 do in these assays?
ALDH1A1 inh: 9.4%; IMPase inh: -5.9; HPGD block: -6.7%

How did c1coc(-c2nnc(-c3cccs3)o2)c1 do in these assays?
ALDH1A1 inh: inconclusive; IMPase inh: -9.0; HPGD block: inconclusive

Results for CC(C)C[C@H]1COC(c2ccc(Br)cc2)=N1 ?
ALDH1A1 inh: 4.1%; HPGD block: -14.3%

What do the screens show for `COc1ccccc1NC(=O)CN1CCN(CC(=O)Nc2ccc(F)cc2)CC1`?
ALDH1A1 inh: 25.1µM*; IMPase inh: -3.9; HPGD block: -19.0%

How did CCOC(=O)C1=C(C)NC(C)=C(C(=O)OCC)C1C(=O)OCC(=O)N(C)C1CCS(=O)(=O)C1 (stereo not given) do in these assays?
ALDH1A1 inh: 6.2%

Results for COc1ccc(OCc2nc(N)nc(Nc3ccc(C)cc3)n2)cc1 ?
ALDH1A1 inh: 2.3%; IMPase inh: 1.7; HPGD block: -2.0%

How did Cn1c(=O)[nH]c(=O)c2c1nc(N1CCCCCC1)n2CC(N)=O do in these assays?
ALDH1A1 inh: 14.1µM*; IMPase inh: 15.6; HPGD block: -5.1%

What do the screens show for `CCN(CC)S(=O)(=O)c1cc(C(=O)Nc2cccnc2)ccc1Cl`?
ALDH1A1 inh: 4.47µM*; IMPase inh: 6.9; HPGD block: -7.5%

What do the screens show for `Cc1onc(-c2c(Cl)cccc2Cl)c1C(=O)c1c[nH]c(C(=O)NCCCN2CCOCC2)c1`?
ALDH1A1 inh: inconclusive; IMPase inh: 8.5; HPGD block: -9.1%

What do the screens show for `COc1ccc(-c2c(N)nnc3c2[nH]c2ccccc23)cc1OC`?
ALDH1A1 inh: -6.6%; IMPase inh: -6.9

Results for CC1CC(C)(C)NC(=S)N1CCCC(=O)N1CCN(c2ccc(F)cc2)CC1 (stereo not given) ?
ALDH1A1 inh: -8.8%; HPGD block: -2.1%

How did CC(CCC(=O)O)C1CCC2C3CC[C@H]4CC(O)CC[C@@]4(C)C3C=C[C@]12C (stereo not given in full) do in these assays?
ALDH1A1 inh: -17.4%; HPGD block: -1.8%

What do the screens show for `COc1cc(/C=C(\NC(=O)c2ccccc2)C(=O)NCC(=O)O)c([N+](=O)[O-])cc1OC`?
ALDH1A1 inh: 1.1%; HPGD block: -20.3%

How did COc1ccccc1CN1CC[C@@]2(CCCN(C(=O)c3ccco3)C2)C1 do in these assays?
ALDH1A1 inh: inconclusive; HPGD block: -7.2%

How did CCn1c(-c2ccc(OC)c(OC)c2)n[nH]c1=S do in these assays?
ALDH1A1 inh: inconclusive; IMPase inh: 14.6; HPGD block: -18.1%

Results for CC(C)OC(=O)c1cn(-c2ccccc2)nc1-c1ccco1 ?
ALDH1A1 inh: 11.2µM*; IMPase inh: 0.9; HPGD block: -24.2%

Results for CCNc1ccc(C(=O)OCC(=O)NCCN2C(=O)CSC2=O)cc1[N+](=O)[O-] ?
ALDH1A1 inh: 3.55µM*

What do the screens show for `CCSC1(SCC)N=C(N)C2(C#N)C(c3ccccc3)NC3=C(CCC3)C12C#N` (stereo not given)?
ALDH1A1 inh: -5.4%; IMPase inh: 1.1; HPGD block: -10.1%

What do the screens show for `COc1cccc(/C=N/NC(=O)C(=O)Nc2ccccc2OC(F)(F)C(F)F)c1O`?
ALDH1A1 inh: 1.4%; HPGD block: -5.6%

How did CC(=O)NC1(NC(C)=O)CCN(C)CC1 do in these assays?
ALDH1A1 inh: 13.2%

Results for S=c1[nH]nc(CCSCc2ccccc2)n1-c1ccccc1 ?
ALDH1A1 inh: 35.5µM*

What do the screens show for `CN1C(=O)/C(=C/c2ccc(O)c([N+](=O)[O-])c2)NC1=S`?
ALDH1A1 inh: 11.2µM*

What do the screens show for `Cc1ccc(/C=N/NC(=O)C(=O)N/N=C/c2ccc(C)o2)o1`?
ALDH1A1 inh: 1.9%

Results for Cc1ccccc1-n1c(C)cc(/C=C(\C#N)C(=O)NCC2CCCO2)c1C (stereo not given) ?
ALDH1A1 inh: 14.1µM*; HPGD block: -12.3%

How did O=[N+]([O-])c1ccc(Cl)cc1N1CCCCC1 do in these assays?
ALDH1A1 inh: 17.8µM*

What do the screens show for `CC(NC(=O)CNC(=S)N(Cc1cccs1)C1CCCC1)c1ccccc1` (stereo not given)?
ALDH1A1 inh: 15.8µM*

Results for CC(=O)Nc1ccc(OCCC[n+]2ccccc2)cc1 ?
ALDH1A1 inh: 2.51µM*

Results for COc1ccc(NC(=O)C2CCC(CNS(=O)(=O)c3cccs3)CC2)cc1OC (stereo not given) ?
ALDH1A1 inh: 5.01µM*; IMPase inh: 10.7

Results for Cc1noc(C)c1C(=O)N1CCC[C@@]2(CCN(c3ccccc3)C2)C1 ?
ALDH1A1 inh: -3.7%; HPGD block: -3.2%

Results for Cc1ccc(Cn2c(SC3CCOC3=O)nc3ccccc3c2=O)cc1 (stereo not given) ?
ALDH1A1 inh: inconclusive; HPGD block: -9.4%

How did CC1CN(C2CCN(S(=O)(=O)c3ccc(F)cc3)CC2)CC(C)O1 (stereo not given) do in these assays?
ALDH1A1 inh: 25.1µM*; IMPase inh: 1.8; HPGD block: -2.2%

What do the screens show for `Cc1nc(CN2CCCCC2)c(O)c(=O)[nH]1`?
ALDH1A1 inh: 7.3%[13.5 µM]; HPGD block: -5.4%

How did CCOC(=O)C(NC(=O)c1ccc(Cl)cc1Cl)(Nc1ccc(C)cc1)C(F)(F)F (stereo not given) do in these assays?
ALDH1A1 inh: 4.6%; IMPase inh: 3.1; HPGD block: -10.5%

How did O=C(c1ccc(Cn2cc(Br)cn2)cc1)N1CCN(c2ccccc2)CC1 do in these assays?
ALDH1A1 inh: 4.9%; IMPase inh: 2.3; HPGD block: -5.9%

Results for CC(=O)Nc1ccc(OCC[n+]2cccc(C(N)=O)c2)cc1 ?
ALDH1A1 inh: 15.8%

How did CCCc1cc(N2CCCC(C(=O)NCC)C2)n2ncnc2n1 (stereo not given) do in these assays?
ALDH1A1 inh: 11.7%; IMPase inh: 5.9; HPGD block: inconclusive

How did Cc1c(C(=O)NCCCN2CCOCC2)oc2c1C1(CCC2)SCCS1 do in these assays?
ALDH1A1 inh: -1.8%; HPGD block: -2.8%

What do the screens show for `COc1ccccc1NC(=O)c1csc2c1CCC(C)C2` (stereo not given)?
ALDH1A1 inh: 2.9%

What do the screens show for `O=C(O)c1ccc(Nc2nc(-c3cccnc3)nc3ccccc23)cc1`?
ALDH1A1 inh: -8.3%

Results for COc1cc(/C=C2/SC(=S)N(C)C2=O)ccc1OC(=O)c1ccco1 ?
ALDH1A1 inh: -11.8%; HPGD block: -17.2%

What do the screens show for `COc1cc(/C=N/NC(=O)c2ccc(O)cc2)ccc1Oc1ccc([N+](=O)[O-])cn1`?
ALDH1A1 inh: 17.8%; IMPase inh: inconclusive; HPGD block: 22.4µM*

What do the screens show for `Cc1ccc(/C=N/NC(=O)c2cc(C3CC3)nc3ccccc23)o1`?
ALDH1A1 inh: -1.8%; HPGD block: -19.8%

How did Cc1cccn2c1nc(=S)n2C(=O)c1ccco1 do in these assays?
ALDH1A1 inh: -10.1%; HPGD block: inconclusive

What do the screens show for `Cc1ccc(C2CC(=O)Oc3cc(C)c(Br)c(C)c32)cc1` (stereo not given)?
ALDH1A1 inh: 13.3%; HPGD block: -7.2%
